According to PubChem BioAssay AID1117319 (Southern Research Institute, 2015):
Where “and” joins values, the source holds several entries; their conditions need not be identical. Equal entries are not always repeated. The whole screen tested about 260,000 compounds, of which about 1,500 (0.58%) were called active. Inconclusive results (about 5%) are left out.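 The calls were made as follows: active = inhibition above a set limit at one or more doses, reproduced on every date tested; inconclusive = results disagree between test dates, or hit never tested in dose response; inactive = the rest.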 A selection follows. Measured potencies and affinities stand elsewhere.

target: Virion infectivity factor (Human immunodeficiency virus type 1 group M subtype B (isolate BH10)) + Virion infectivity factor (Human immunodeficiency virus type 1 group M subtype B (isolate BRU/LAI)) + Virion infectivity factor (Human immunodeficiency virus type 1 group M subtype B (isolate PCV12)) + Virion infectivity factor (Human immunodeficiency virus type 1 group M subtype B (isolate HXB2)) + DNA dC->dU-editing enzyme APOBEC-3G (Homo sapiens) (UniProt P69720+P69721+P69722+P69723+Q9HC16); assay: inhibitors of Vif binding to APOBEC3G peptide, primary screen, biochemical, TR-FRET, GST-Vif 1-94, biotin-A3G peptide, dose response retest (AID 1117319); conditions: stronger effect = higher value;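 also: Vif residues 1-94 fused to GST binding biotinylated APOBEC3G peptide 110-148; 0% = full assay without inhibitor and 100% = GST in place of GST-Vif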

inhibition, inactive:
NC(=O)C1(C(=O)O)OC1(c1ccc(Cl)cc1)c1ccccc1Cl (stereo not drawn) 5.1%
CC(C)CCNC(=O)c1ccc2c(SCC(=O)O)c3c(nc2c1)CCCC3 25.7%
CCOc1ccc(NC(=O)c2ccc3c(SCC(=O)O)c4c(nc3c2)CCCC4)cc1 2.98%
COc1cc(NC(=O)c2ccc3c(SCC(=O)O)c4c(nc3c2)CCC4)cc(OC)c1OC 22.2%
CCN(CC)CCCNC(=O)c1ccc2c(SCC(=O)O)c3c(nc2c1)CCC3 27.5%
CN1CCN(C(=O)c2ccc(CN3CCOCC3)cc2)CC1 -3.34%
Cc1cc(NS(=O)(=O)c2ccc(NC(=O)CSc3nnc(-c4ccco4)n3C)cc2)nc(C)n1 2.91%
O=C(Nc1ccccc1Cl)Nc1ccnn1C1CCN(C(=O)c2cscn2)CC1 5.94%
C=CCn1c(SCC(=O)NC2CC2)nc2ccccc2c1=O 1.47%
O=C(/C=C/Nc1ccc(F)cc1)c1ccco1 10.5%
O=C(/C=C/Nc1ccc(Oc2ccccc2)cc1)c1ccco1 12.6%
NS(=O)(=O)c1ccc(NC(=O)C2CCCN(S(=O)(=O)c3ccc(F)cc3)C2)cc1 (stereo not drawn) -11.9%
Cc1ccc(N(CC(=O)NCc2cccnc2)S(C)(=O)=O)cc1C -4.47%
COc1cccc(N(CC(=O)NCc2cccnc2)S(C)(=O)=O)c1 -2.81%
O=C(Nc1ccccc1N1CCOCC1)c1ccc(Br)o1 7.09%
CN1CCN(c2ccccc2NC(=O)c2ccc(Br)o2)CC1 0.41%
O=C(O)c1cc(-c2ccc(N3CCOCC3)cc2)nn1-c1ccc(F)cc1 18.4%
Cn1cnc(S(=O)(=O)N2CCc3ccccc32)c1 3.79%
c1cc2c3c(cccc3c1)NC1(CCCCC1)N2 10.4%
c1cc2c3c(cccc3c1)NC1(CCCC1)N2 2.08%
Cc1cc(=O)[nH]c(SCCCOc2ccc3c(c2)CCC3)n1 -0.15%
CC(C)n1nnnc1SCC(=O)NCc1ccco1 20%
Cn1c(SCC(=O)NCc2ccco2)nnc1-c1cccs1 -8.22%
CCn1nnnc1SCC(=O)NCc1ccco1 21.2%
CCn1c(SCC(=O)NC(=O)NCc2ccco2)nnc1-c1cccs1 -5.61%
Clc1ccccc1Cc1noc(CN2CCCCC2c2ccccn2)n1 (stereo not drawn) 2.88%
COc1cccc(OCc2nnc(SCC(=O)N3c4ccccc4Sc4ccc(Cl)cc43)o2)c1 8.84%
O=C(CN(C(=O)Cn1nnc(-c2ccc(F)cc2)n1)c1cnc2ccccc2c1)NCC1CCCO1 (stereo not drawn) -11.4%
Cc1cc(C)n2nc(-c3ccsc3-n3c(C)ccc3C)cc2n1 16.4%
Cc1cc(=O)n2[nH]c(-c3sccc3-n3c(C)ccc3C)cc2n1 -3.07%
O=C(c1ccccc1)c1n[nH]c(-c2ccccc2)cc1=O 0.47%
CCOC(=O)N1CCC(NC(=O)c2cnn3cccnc23)CC1 -2.64%
O=C(O)CCCC(=O)Nc1c(F)c(F)c(F)c(F)c1F 3.4%
O=C(CCSCCC(=O)Nc1c(F)c(F)c(F)c(F)c1F)Nc1c(F)c(F)c(F)c(F)c1F -9.21%
CN(C)c1nc(NNC(=O)c2ccccc2)nc(N(C)C)n1 -5.34%
C=CCn1c(SCC(=O)c2cccs2)nc2sc(C)c(C)c2c1=O -46.6%
C=CCn1c(SCC(=O)Nc2cc(C)on2)nc2sc(C)c(C)c2c1=O -2.76%
CCN(CC(=O)Nc1c(F)cccc1F)C(=O)c1ccc2c(c1)S(=O)(=O)N=C1CCCCCN12 -6.51%
COc1cc(/C=C/C(=O)OCC(=O)NCC2CCCCC2)ccc1O -4.25%
O=C(/C=C/c1ccc(O)c(O)c1)c1ccccc1O 13.2%
O=C(CCOc1ccccc1)Nc1ccc([N+](=O)[O-])cc1 5.33%
COc1ccc(NC(=O)CN(C)C(=O)c2cc(-c3ccc(Cl)cc3)nc3ccccc23)cc1 2.66%
CN(CC(=O)Nc1cccc(F)c1)C(=O)c1cc(-c2ccccc2)nc2ccccc12 -4.43%
COc1ccc(NC(=O)c2cc(C)nc3ccccc23)cc1S(=O)(=O)N1CCOCC1 -2.24%
CCOc1ccc(NC(=O)CN(C)C(=O)c2cc(-c3ccco3)nc3ccccc23)cc1OCC -2.81%
Cc1ccc(NC(=O)c2cc(-c3ccco3)nc3ccccc23)cc1S(=O)(=O)N1CCOCC1 32.6%
Cc1ccc(NC(=O)CN(C)C(=O)c2cc(-c3ccco3)nc3ccccc23)cc1 55.7%
COc1cccc(NC(=O)CN(C)C(=O)c2cc(-c3ccco3)nc3ccccc23)c1 23.7%
COc1ccc(NC(=O)CN(C)C(=O)c2cc(-c3ccc(OC)cc3)nc3ccccc23)cc1 -5.94%
CC(=O)c1cccc(N/C=C\c2nnnn2-c2ccc(F)cc2)c1 -15.5%
CCOC(=O)c1ccc(-c2c(C)cc3oc(=O)cc(-c4ccccc4)c3c2C)cc1 -7.8%
CN(C)c1ccc(C=O)c(Oc2ccccc2)c1 -6.28%
COc1ccc(C(=O)c2ccc(N(C)C)cc2)c2ccccc12 -5.09%
CC1=NN(c2cccc(F)c2)C(=O)/C1=C/c1ccc(N(C)C)cc1 7.52%
CCN(CC)CC(O)Cn1c(C)c(-c2ccccc2)c2cc([N+](=O)[O-])ccc21 (stereo not drawn) -3.66%
CN(C)c1ccc(C=c2c3ccccc3n3c2c2c([n+]3C)CCCC2)cc1 26.6%
O=[N+]([O-])c1ccc2c(c1)c(-c1ccccc1)nc1nncn12 1.68%
Cc1cccc(C)c1NC(=O)C1CCCN(CCCc2ccccc2)C1 (stereo not drawn) 3.24%
COC(=O)c1ccc(CNC(=O)c2ccc(NS(=O)(=O)c3ccc4[nH]c(=O)[nH]c4c3)cc2)cc1 -7.35%
CCOc1ccc(NC(=O)/C(C=Nc2ccccc2)=C(\C)O)cc1 -3.41%
CCCc1nc(SCC(=O)N2CCCC2)c2ccccc2n1 -0.12%
CC(C)(C)OC(=O)N(CCc1ccccc1)Cc1ccccc1OCc1cccc(NC(=O)C2CCCC2)c1 1.13%
CN(C)CCCNC(=O)C[C@H]1C[C@H](C(=O)N2CCCCC2)[C@@]2(CCc3ccccc3)c3[nH]c4ccc(Cl)cc4c3CCN2C1=O 3.82%
O=C1CC(c2ccccc2)CC(O)=C1C=Nc1ccccc1Cl (stereo not drawn) -5.59%
Cc1[nH]nc(N=CC2=C(O)CC(c3ccco3)CC2=O)c1-c1ccc(Cl)cc1 (stereo not drawn) 8.53%
CC(C)C(=O)N1CCN(CCN=CC2=C(O)CC(c3ccco3)CC2=O)CC1 (stereo not drawn) -5.81% and 11.7%
O=C1CC(c2ccco2)CC(O)=C1C=NCCN1CCN(C(=O)Nc2ccc(Cl)cc2)CC1 (stereo not drawn) -5.15%
O=C1CC(c2ccco2)CC(O)=C1C=Nc1ccccc1-c1ccccc1 (stereo not drawn) 18.4%
O=C1CC(c2ccco2)CC(O)=C1C=NCCN1CCNCC1 (stereo not drawn) 31.7%
Cc1ccc(N=CC2=C(O)CC(c3ccco3)CC2=O)cc1 (stereo not drawn) 14.7%
CCc1ccc(N=CC2=C(O)CC(c3ccco3)CC2=O)cc1 (stereo not drawn) -1.68%
COc1cccc(NC(=O)CC(C)=O)c1 3.45%
CCNc1nc(NC(C)(C)C)nc(SCC(N)=O)n1 -9.57%
O=C(CN(Cc1cccs1)C(=O)CSc1nnc(COc2ccccc2)o1)NC1CCCCC1 3.54%
COc1ccc(C)cc1NC(=S)N1CCN(c2ncccn2)CC1 6.81%
CC1CCN(S(=O)(=O)c2ccc(C(C)C)cc2)CC1 -4.55%
Cc1cn([C@H]2C[C@H](O)[C@@H](CCC(=O)NCc3ccco3)O2)c(=O)[nH]c1=O 3.31%
Cc1cc(NC(=O)c2cc(-c3ccc(O)cc3)on2)no1 -3.11%
C=CCSc1nc2sc(C)c(C)c2c(=O)n1CC=C -3.91%
COc1cc(C2N(c3ccccn3)C(=O)C3CCCN32)cc(OC)c1OC (stereo not drawn) -8.96%
O=C1C2CCCN2C(c2ccccc2)N1c1ccc(Cl)cc1 (stereo not drawn) 15.8%
COc1ccc(N2C(=O)C3CCCN3C2c2cccs2)cc1 (stereo not drawn) -1.1%
O=C1C2CCCN2C(c2cccs2)N1c1ccc(Cl)cc1 (stereo not drawn) -1.78%
O=C(CNC(=O)c1ccc(Br)o1)Nc1cccc(S(=O)(=O)N2CCOCC2)c1 1.25%
CC1CCCCC1NC(=O)c1c(O)nc2ccccn2c1=O (stereo not drawn) -12.1%
COc1ccc(C(=O)Nc2ccc3c(c2)OCCO3)c(OC)c1 1.98%
Cc1ccc(C(=O)n2ncn(C)c2=S)cc1 -5.15%
COC(=O)CN1C(=O)COc2ccc(S(=O)(=O)N3CCCCC3)cc21 -2.76%
Nc1cccc2nc3ccccc3cc12 11.9%
Cc1cc(N)c2ccccc2n1 3.24%
O=C(CN1CCC(C(=O)c2ccc3c(c2)OCCO3)CC1)Nc1ccccc1F 2.56%
COc1cccc(C2NC(=O)c3ccccc3O2)c1OC (stereo not drawn) -1.95%
Cc1cc(-c2nnc(CCC(=O)N(CC3CC3)CC3CCCO3)o2)no1 (stereo not drawn) 0.72%
